Compound activity (PubChem)
HCMV inh: blocks human cytomegalovirus replication; HFF cells, HCMV-luciferase reporter, 72 h; stronger effect = lower value; activity change, negative = inhibition, % at 57.5 µM; 410,000 compounds, 4.5% hits; AID 1259415; in the data active = activity change below about -60%; inconclusive = no clear call, values can overlap the other calls; inactive = above about -39%
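Inhibition of viral replication was scored as loss of reporter luminescence in HFFs infected with HCMV-luciferase (MOI 1 PFU/cell) for 72 h; compounds tested at 2 doses, normalized to buffer and Salinomycin controls.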
Marburg entry inh: inhibitors of Marburg virus binding or cell entry; Marburg virus pseudotyped entry inhibition, cell reporter; Potency, µM (series often up to 37.8 µM), most hits filed as inhibitors; 300,000 compounds, 1.8% hits; calls by dose curve; tested in HEK293 cells
HCV inh: HCV inhibition; Huh7.5.1 HCVcc-Cre infection, luciferase reporter, 44 h; Potency, µM (doses to about 41.8 µM), hits mostly inhibitors; 340,000 compounds, 3.4% hits; AID 651820; active = well fitted inhibition curve with a large enough effect; inconclusive = small, poorly fitted or top-dose-only effect, or another doubt; inactive = no such curve, though single readings can be large or run the other way
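Antiviral activity was scored by luciferase reporter output from cells infected with HCVcc-Cre (~0.5 moi) in presence of compound, 44 h infection period, cells seeded 1,000/well 4 h prior.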
LASV entry inh: inhibitors of Lassa virus binding or cell entry. Lassa virus pseudotype entry inhibition, cell reporter. 300,000 compounds, 1.2% hits. Potency, µM (doses to about 37.9 µM), usual class: inhibitors. AID 540256; calls by dose curve; tested in HEK293 cells; also: nearly all actives have a fitted effect of over 50% in size
FMDV inh: foot and mouth disease virus antiviral activity; FMDV antiviral cell-based qHTS; Potency, µM (series often up to 57.9 µM), hits mostly inhibitors; 410,000 compounds, 1.2% hits; calls by dose curve; tested in HEK293T cells; also: read-out not given here; nearly all actives have a fitted effect of over 45% in size
Hits are given with their value; . = inactive; ? = inconclusive; / = no result given; [ ] = dose if it differs, or a comment. Shown are actives, neighbours in structure and some others; about 7.9% of the full set was active somewhere.

SMILES	HCMV inh	Marburg entry inh	HCV inh	LASV entry inh	FMDV inh
Cc1ccc(CSc2nnc(SCC(=O)N/N=C/c3ccc(C(=O)O)cc3)s2)cc1	-66.2	?	.	?	.
Cc1cnc(-n2ncc(C(=O)N[C@H]3CCCCNC3=O)c2C2CC2)nc1-c1cccs1	/	/	/	/	.
CCC(=O)c1cn(CC(=O)Nc2cccc(C)c2C)c2ccccc12	.	.	?	.	.
CC(NC(=O)c1cc(F)c(F)cc1Cl)C1CC2CCC1C2 (stereo not given)	.	.	.	.	.
CCCOC1CCCN(C(=O)c2cc(COc3ccc(F)c(F)c3)on2)C1 (stereo not given)	.	.	.	.	.
CCNc1ccc(Br)cc(C(=O)/C=C/c2ccccc2Cl)c1=O	-103	16µM	13µM	?	?
COc1cc(C(CCN2CCN(c3ccccc3)CC2)c2c(OC)cc(OC)c3c(C)cc(=O)oc23)cc(OC)c1OC (stereo not given)	.	/	3.98µM	/	.
CCCOc1ccc(/C=C2/C(=O)ON=C2C)cc1OCC	.	.	.	.	?
O=C(c1ccco1)N1CCN(c2ncnc3scc(-c4ccccc4)c23)CC1	.	.	?	.	?
O=C(NCc1ccco1)c1ccc2c(c1)N(Cc1ccccc1F)C(=O)c1ccccc1S2(=O)=O	-66	.	/	.	.
O=C(NCCN1CCC2(CC1)C(=O)NCN2c1cccc(F)c1)c1ccc2ccccc2c1	-101.4	/	/	/	.
COCCNC(=O)c1cccc(OC2CCN(Cc3ccc(OC(F)F)cc3)CC2)c1	.	.	7.1µM	.	?
COc1ccc(N(CC(=O)Nc2cccc(C(C)=O)c2)S(=O)(=O)c2ccccc2)c(OC)c1	.	?	/	?	.
Cc1ccc(CSCCNC(=O)c2ccc(Cl)c(S(=O)(=O)N3CCOCC3)c2)cc1	.	.	22µM	?	?
CCOc1cc(NC(=O)C2CC2)c(OCC)cc1NC(=O)CCn1nnc2ccccc21	.	.	?	.	.
O=C(Nc1ccccc1N1CCCC1)c1cccc(Cl)c1Cl	.	.	.	.	.
CNC(=O)/C(=C\c1ccc2c(c1)OCO2)NC(=O)c1ccc(Br)cc1	-60.5	.	.	.	.
CCOc1ccccc1C(=O)Nc1ccccc1O	.	.	11.2µM	.	.
Cc1cc(C)c(OCC(=O)N2CC=C(c3ccccc3)CC2)c(C)c1	-67	/	.	/	.
N#C[C@H](Cc1ccc(O)cc1)c1ccc(O)cc1	/	/	/	/	.
CS(=O)(=O)N1CCN(c2ccc(NC(=O)c3ccc([N+](=O)[O-])o3)cc2)CC1	-101	.	?	.	.
COc1ccc(CC(=O)Nc2ccccc2C(F)(F)F)cc1S(=O)(=O)N1CCOCC1	.	/	/	/	.
CCCN(CCC)C(=O)c1ccc2nc(-c3ccc(OC)c(OC)c3)c(-c3ccc(OC)c(OC)c3)nc2c1	.	/	?	/	.
CC1(C)CC(N2CCCC2)=CC(=[N+]2CCCC2)C1	-94.2	2.06µM	.	?	?
CC(=O)NC1=C(N2CC2C)C(=O)C(NC(C)=O)=C(N2CC2C)C1=O (stereo not given)	.	.	.	.	.
SMILES	HCMV inh	Marburg entry inh	HCV inh	LASV entry inh	FMDV inh
C[C@]12CCC3C(CC[C@H]4C[C@@H](O)CC[C@]34C)[C@H]1C=CC2=O (stereo not given in full)	.	?	.	?	20µM
COc1ccc(OC)c(CNC(=O)C2CCN(c3nc4ccccc4nc3C(F)(F)F)CC2)c1	.	/	/	.	.
O=c1oc2ccccc2cc1-c1cn2ccccc2n1	-63	?	?	1.8µM	7.9µM
O=C(NCc1ccccc1)C1(C(F)(F)F)C/C(=C\CCO)CCCO1 (stereo not given)	.	/	.	/	.
COc1ccc(N/N=C/c2c(C(=O)O)ccc3ccccc23)cc1	-100	/	?	/	.
O=C(Cc1ccc([N+](=O)[O-])cc1)Nc1ccc(Br)cn1	-61	?	.	.	.
c1ccc(CN2C3=NCCN3c3ccccc32)cc1	.	?	?	.	?
CC(C)(C)c1ccc(C(=O)Nc2ccc(NC(=O)c3ccco3)cc2)cc1	-83	.	?	.	/
CCN(CCNCC(O)COCc1ccc(Cl)cc1)c1cccc(C)c1 (stereo not given)	.	?	15.8µM	?	?
COc1cccc(-c2ccc(NC(=O)C3CCCN(Cc4nccn4C)C3)cc2)c1 (stereo not given)	.	?	?	.	.
NC(=O)CC(NC(=O)Cc1cccc2ccccc12)c1ccc(NC2CC3CCC2C3)c([N+](=O)[O-])c1 (stereo not given)	.	/	11.2µM	/	.
